# More than one record can exist for a structure, and the calls need not agree. The source made the active and inactive calls. Rule for the calls: active = hit-call score of the fitted dose curve at least 0.9, where 1 is the maximum; inactive = score below 0.9.
# Read-out: Plasminogen activator inhibitor-1 (PAI1), SERPINE1 (gene 5054)
# Assay: BSK_MyoF_PAI1: BioMAP Diversity Plus: MyoF Assay for Plasminogen activator inhibitor-1 (PAI1) Biomarker Activity (AID 2284256)
# Settings: primary human lung fibroblasts
# Protocol: BSK_MyoF is a cell-based, multiplexed-readout assay that uses lung fibroblasts, […], with measurements taken at 24 hours after chemical dosing in a microplate: 96-well plate.BSK_MyoF_PAI1 is an assay component measured in the BSK_MyoF assay. It measures PAI-1 antibody related to regulation of gene expression using ELISA technology.Data from the assay component BSK_MyoF_PAI1 was analyzed at the endpoint, BSK_MyoF_PAI1, in the positive analysis fitting direction relative to DMSO as the negative control and baseline of activity. Using a type of binding reporter, gain or loss-of-signal activity can be used to understand protein changes. To generalize the intended target to other relatable targets, this assay endpoint is annotated to the 'cytokine' intended target family, where the subfamily is 'plasmogen activator inhibitor'.
# The levels of cell surface (or secreted, indicated by the prefix "s") biomarker endpoints were measured by ELISA. Overt cytotoxicity to cells in confluent adherent cultures (all systems other than the BT system) was assessed by measuring total protein levels using sulforhodamine B (SRB) staining in parallel cultures at the time of biomarker measurements, indicated as SRB endpoints. For proliferation assays for adherent cell types, individual cell types are cultured at sub-confluence and relative cell numbers quantified by SRB staining at time points optimized for each system (48 h: 3C and CASM3C systems; 72 h: BT and HDF3CGF systems; 96 h: SAg system). SRB was performed by staining cells with 0.1% SRB after fixation with 10% TCA and reading wells at 560 nm.Viability and proliferation of PBMC (T cells) was quantified by Alamar Blue reduction for the SAg and BT systems. For PBMC viability (referred to as PBMC Cytotoxicity within the assay endpoint names), cells were plated (75,000/well in a 96-well plate) and then chemical samples added for 1 h before addition of activators, SEB and TSST-1 (20 ng/mL final concentration each). Cells were incubated for 90 h. Then, Alamar Blue (20 uL/well) (Invitrogen, Cat DAL1100) was added for 6 h, and the plates were read with a fluorescence microplate reader at 546/580 nm (excitation/emission). For PBMC proliferation, cells were plated and activated as above but incubated for only 16 h prior to addition of Alamar Blue. Plates were read after 6 h.
SMILES,outcome,AC50
CC(O)C(F)(F)C(F)(F)F (centres undefined),inactive,
c1ccc2c(c1)sc1ccccc12,inactive,
OCC(F)(F)OC(F)(F)C(F)(F)OC(F)(F)C(F)(F)OC(F)(F)CO,inactive,
O=S(=O)(F)C(F)(F)C(F)(F)C(F)(F)C(F)(F)C(F)(F)C(F)(F)C(F)(F)C(F)(F)F,inactive,
Nc1ccc([N+](=O)[O-])cc1Cl,inactive,
OCC(F)(F)OC(F)(F)C(F)(F)OC(F)(F)C(F)(F)OC(F)(F)F,inactive,20.9 µM (active)
COP(N)(=S)OC,inactive,
COP(=O)(O)OC,inactive,
CC(C)Nc1ccc(Nc2ccccc2)cc1,,30.6 µM (active)
C=CC(=O)OCC(CC)(COC(=O)C=C)COC(=O)C=C,,2.7 µM (active)
O=P(OCC(Br)CBr)(OCC(Br)CBr)OCC(Br)CBr (centres undefined),inactive,
Cc1c([N+](=O)[O-])cc2c(c1[N+](=O)[O-])C(C)(C)CC2(C)C,inactive,
CC(Cl)CN(C)C (centres undefined),,0.016 µM (active)
CCCCOCCOP(=O)(OCCOCCCC)OCCOCCCC,,0.0918 µM (active)
O=S1(=O)OCC2C(CO1)C1(Cl)C(Cl)=C(Cl)C2(Cl)C1(Cl)Cl (centres undefined),inactive,
O=C(O)C=CC(F)(C(F)(F)F)C(F)(F)F,inactive,
O=C(O)C(F)(F)OC(F)(F)C(F)(F)OC(F)(F)C(=O)O,inactive,
NC(=O)C(F)(F)C(F)(F)F,inactive,
O=c1ssc(Cl)c1Cl,,11.1 µM (active)

SMILES,outcome,AC50
CCCCC(CC)COC(=O)c1c(Br)c(Br)c(Br)c(Br)c1C(=O)OCC(CC)CCCC (centres undefined),inactive,
ClC(Cl)=C(c1ccc(Cl)cc1)c1ccccc1Cl,,9.39 µM (active)
CCOP(=S)(NC(C)C)Oc1ccccc1C(=O)OC(C)C (centres undefined),inactive,
COC(=O)C(F)(F)C(F)(F)OC(F)(C(F)(F)F)C(F)(F)OC(F)=C(F)F (centres undefined),inactive,
N#Cc1cc([N+](=O)[O-])ccc1N,inactive,
CCOP(=S)(OCC)SCS(=O)(=O)CC,inactive,
CCOP(=S)(OCC)SCSc1ccc(Cl)cc1,,3.97 µM (active)
C=CC(=O)OCC(F)(F)C(F)F,inactive,
O=C(O)C(F)(OC(F)(F)C(F)(F)C(F)(F)F)C(F)(F)F (centres undefined),inactive,
CCOP(=S)(S)OCC,inactive,
CC(C)(C)c1ccccc1OP(=O)(Oc1ccccc1)Oc1ccccc1,,20 µM (active)
CCOP(=S)(OCC)SCn1nnc2ccccc2c1=O,inactive,
OCC(F)(F)OC(F)(F)C(F)(F)OC(F)(F)CO,inactive,
O=C(O)C(F)(F)C(F)(F)C(=O)O,inactive,
Cc1ccc2c(c1N)C(=O)c1ccccc1C2=O,inactive,
N#Cc1c(-c2ccc(Cl)cc2)[nH]c(C(F)(F)F)c1Br,,20 µM (active)
CCCCC(CC)COP(=O)(Oc1ccccc1)Oc1ccccc1 (centres undefined),,16 µM (active)
FC(F)(F)C(F)(C(F)(F)F)C(F)(F)C(F)(F)CC1CO1 (centres undefined),inactive,
O=C(O)C(F)(F)OC(F)(F)C(F)(F)OC(F)(F)F,inactive,

# From PubChem BioAssay (EPA / NIEHS)
